mHTT-CaM PPI inh: mutant huntingtin-calmodulin interaction inhibitors – biochemical, AlphaScreen, primary screen; 190,000 tested, 3.6% active; AlphaScreen His-mHTT/GST-CaM binding, luminescence; inhibition, % at 15 µM; P42858
Pf apPOL block: Pf-apPOL inhibitors, biochemical, fluorescence; Plasmodium falciparum apicoplast DNA polymerase (apPOL); 210,000 tested, 0.25% active; inhibition, % at 10 µM; Recombinant Pf-apPOL, molecular beacon fluorescence, 1.5 h
Large screens that a line does not name were inactive. A selection: hits, their analogues and other compounds. The true share with any hit is near 3.5%. Cut-off read from the data, not from the text of the source: active = inhibition above about 50%; inactive = the rest.

COc1ccc(/C=C2\SC(=O)N(CNc3ccc(Cl)cc3)C2=O)cc1	none
CCc1nc(C)nc(N2CCN(C(C)=O)CC2)c1Cc1cc(C)ccc1C	none
CN(C)c1cccc(C(=O)Nc2cc(-c3ccccn3)no2)c1	none
COc1ccc(C2CC(O)(c3ccccc3)Oc3cc(OC)ccc32)cc1 (stereo not drawn)	mHTT-CaM PPI inh 80.5
CCOc1cc(/C=C2\C(=O)ON=C2C)cc(Cl)c1OCc1ccccc1F	mHTT-CaM PPI inh 96
COc1ccc(OC)c(NC(=O)c2c(NCc3cccnc3)sc3c2CCCC3)c1	mHTT-CaM PPI inh 69
CCOc1ccc2nc(C)cc(Nc3ccc(OCc4ccccc4Cl)cc3)c2c1	mHTT-CaM PPI inh 98
Cc1ccc(-c2nnc(C)c(N3CCC(C)CC3)n2)cc1	mHTT-CaM PPI inh 82
O=S(=O)(O)c1cc(I)c(O)c2ncccc12	mHTT-CaM PPI inh 100
Cc1ccc(C)c(N2CCN(Cc3cc4c(cc3[N+](=O)[O-])OCO4)CC2)c1	none
NNc1nnc(-c2ccccc2)c(-c2ccccc2)n1	mHTT-CaM PPI inh 100
COc1ccccc1NC(=O)c1c(NC(=O)c2ccccc2Cl)sc2c1CCCC2	none
NC(=Nc1nc2ccccc2o1)NC(=O)Cc1ccccc1	none
CCC(C)(C(=O)NC1CCCC1)N(Cc1ccco1)C(C)=O (stereo not drawn)	none
CC1=C(C(=O)Nc2cc(C)ccn2)C(c2ccc(Cl)cc2Cl)C2=C(CC(C)(C)CC2=O)N1 (stereo not drawn)	none
COc1cc2c(cc1OC)C(C(=O)NCc1cccnc1)C1c3ccccc3CCN1C2=O (stereo not drawn)	none
Cc1ccc(-c2ccnc3c(C(=O)N4CCOCC4)cnn23)cc1C	none
O=C(O)COc1ccccc1C1OC2CCCCC2C2=CCCCC21 (stereo not drawn)	mHTT-CaM PPI inh 50
COc1ccc(C(=O)Oc2ccc3c(c2)OC(=Cc2cccnc2)C3=O)cc1OC	none
O=C1N=C(c2ccccc2)S/C1=C\c1cccs1	mHTT-CaM PPI inh 62
Fc1ccc(CN2CCc3nc(N4CCN(c5ccccc5)CC4)ncc3C2)cc1F	mHTT-CaM PPI inh 100
CCOC(=O)c1cnc2nc(C)ccc2c1Nc1cccc(Cl)c1	mHTT-CaM PPI inh 63
Cc1ccc(/C=C(/C#N)C(N)=S)s1	none (no result: Pf apPOL block)
COc1ccc(OC)c(CNc2sc3c(c2C(=O)Nc2cc(OC)ccc2OC)CCC3)c1	mHTT-CaM PPI inh 66.0
Cc1cccc(C(=O)Nc2c3c(nn2-c2ccccc2C)CSC3)c1	mHTT-CaM PPI inh 58.0
COc1ccccc1NC(=O)N1CCCC(C)(C(=O)NCc2ccccc2)C1 (stereo not drawn)	none
COc1ccc(S(=O)(=O)Nc2cccc(NS(=O)(=O)c3ccc(OC)cc3)c2)cc1	none
CCc1nnc2n1N=C(c1ccc(F)cc1)CS2	none
CCOc1ccc(NC(=O)N2CCC3(CC2)c2cccn2-c2ccc(C)cc2N3CC)cc1	mHTT-CaM PPI inh 52
CSC(=CC(=O)c1sc2scc(C)c2c1C)SC	none (no result: mHTT-CaM PPI inh)
Oc1ccc(Nc2nc(-c3cccnc3)cs2)cc1	mHTT-CaM PPI inh 58
COc1ccc(OC)c(Nc2ncc3c(n2)CCN(Cc2cccc(OC)c2OC)C3)c1	none
CC(=O)c1ccc(NC(=O)c2ccc3nc(-c4ccccn4)c(-c4ccccn4)nc3c2)cc1	none
O=C(O)CSc1nnc2n1-c1ccc(Cl)cc1NN2	Pf apPOL block 76 (no result: mHTT-CaM PPI inh)
CC(=O)c1c(NC(=O)Cc2ccccc2)nc(C)nc1-c1ccccc1	none
COc1ccccc1C1CC(c2ccc(C)cc2)Nc2nc(N)nn21 (stereo not drawn)	none
O=C(CSc1cccc2cccnc12)NCc1ccccc1	none
CC(=O)NC1=NN(C(C)=O)C(c2ccc(OCc3ccccc3)c(OCc3ccccc3)c2)S1 (stereo not drawn)	none
CCC(=O)Nc1ccc(-c2nc3ccc(Br)cc3c(=O)o2)cc1	none
COc1ccc(-c2onc(C)c2C(=O)N2CCC(Cc3ccccc3)CC2)cc1	mHTT-CaM PPI inh 99
CCC(=O)N(C)CC(=O)N1N=C(c2cccs2)CC1c1ccccc1Cl (stereo not drawn)	none
O=C(Cc1c(C(=O)O)[nH]c2ccc(Cl)cc12)NC1CC1	none
COc1cccc2c(Nc3cccc(Cl)c3C)cc(C)nc12	none
Cc1cccc([C@H]2[C@@H]3C=CCC[C@@]3(C)C(=O)N2Cc2ccccc2)c1	none
Cc1ccc(S(=O)(=O)N2CCN(C(=O)CN3CCCC3)C2C(C)C)cc1 (stereo not drawn)	none
O=C(Nc1ccccc1Sc1ccc(C(F)(F)F)cc1[N+](=O)[O-])C(Cl)Cl	none (no result: mHTT-CaM PPI inh)
COc1ccccc1CC(=O)N1CCCC1c1ccc(C)cc1 (stereo not drawn)	none
COc1ccc(OC)c(NC(=O)c2c(NCc3cccc(F)c3)sc3c2CCC3)c1	mHTT-CaM PPI inh 73.0
CCCc1ccc(S(=O)(=O)N2CCCN(C3CCN(CCOC)C3=O)CC2)cc1 (stereo not drawn)	none
O=C(COc1ccccc1F)NCc1cc(-c2ccc(F)cc2F)on1	none
O=C(CN1N=C(c2ccc(Cl)cc2)CCC1=O)NCCc1ccc(Cl)cc1	none
O=C(c1ccc(Cl)c(Cl)c1)N1CCC(=O)N([C@H](COCc2ccc(Cl)cc2)Cc2ccccc2)CC1	mHTT-CaM PPI inh 100
Cc1nc(N2CCOCC2)nc(N2CCCC2)c1[N+](=O)[O-]	none
CCN(CC)Cc1c(O)ccc2c1OC(=Cc1ccc(Br)cc1)C2=O	mHTT-CaM PPI inh 58
Cc1ccc(C)c(NC(=O)N2CC3CCCN3c3ccccc32)c1 (stereo not drawn)	none
CC1=C(C(=O)Nc2ccccc2)SC2=NCCN21	none
Cc1cc(C)cc(C(=O)NC2CCc3[nH]c4ccc(Br)cc4c3C2)c1 (stereo not drawn)	none
COc1ccc(C2/C=C\CN(C(=O)C3CCCC3)CC(=O)N2Cc2ccc(F)cc2)cc1 (stereo not drawn)	mHTT-CaM PPI inh 63
Cc1ccc(-c2nc3ccccn3c2NC(=O)C(C)Cl)cc1 (stereo not drawn)	none
CC(C)c1ccc(N2C(=O)NC3CC2(C)Oc2ccccc23)cc1 (stereo not drawn)	none
CC1(C)CC(=O)C2=C(C1)OC(N)=C(C#N)C2c1ccc(-c2ccccc2)cc1 (stereo not drawn)	none
CN1C(=O)c2ccc(NC(=O)c3cc(I)ccc3Cl)cc2C1=O	none
Cc1ccc(NC(=O)CN2CCC3(CC2)N=C(c2ccccc2)C(=O)N3)cc1F	mHTT-CaM PPI inh 55
Cc1ccc(C2=NC3(CCNCC3)NC(c3cc(Cl)ccc3O)C2)cc1C (stereo not drawn)	none
Fc1cccc(CN2CCc3nc(Nc4ccccc4F)ncc3C2)c1	none
O=S(=O)(Nc1ccc(Nc2ccccc2)cc1)c1ccccc1	mHTT-CaM PPI inh 88
O=C(Nc1cccc(F)c1)N1CCC(n2c(-c3ccco3)nc3cccnc32)C1 (stereo not drawn)	none
CC(=O)c1ccc(-c2cccc([C@H]3[C@@H]4C=CCC[C@@]4(C)C(=O)N3Cc3ccccc3)c2)cc1	mHTT-CaM PPI inh 85
O=C(c1ccccc1)c1cc(F)c(N2CCOCC2)cc1Cl	none
COc1cc(/C=C/c2ccc3cccc(O)c3n2)cc(OC)c1O	mHTT-CaM PPI inh 74
Cc1ccc(S(=O)(=O)NCC(O)Cn2c3ccccc3c3ccccc32)cc1 (stereo not drawn)	none
O=C1NC(=O)/C(=C/c2cc(Cl)cc(Cl)c2O)S1	mHTT-CaM PPI inh 86
CS(=O)(=O)N(Cc1ccccc1)c1ccccc1C(=O)NCCSc1ccc(Cl)cc1	mHTT-CaM PPI inh 52
